Laboratory results taken from PubChem BioAssay (NCI).
This is part of a sample that, as a whole, favours compounds with a hit. Of some 79,000 tested, about 15% had one in any assay. Unmarked numbers belong to inactive results. Active and inactive are the calls of the source. No stated cut-off is given here; in the data, active means growth inhibition above about 70%; inactive means the rest.

Key:
[1] = NCI Yeast Anticancer Drug Screen. Data for the wt1 strain (AID 149);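 further: 0% = growth of vehicle-treated wt1 cultures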; settings: S. cerevisiae wt1 strain (SPY 50644) growth inhibition, stronger effect = higher value
Procedure, shortened: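 The wt1 strain was treated with compounds, and growth was compared with vehicle-treated cultures to give inhibition.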

[2] = NCI Yeast Anticancer Drug Screen. Data for the rad50EPP+ strain (AID 151);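 further: 0% = growth of vehicle-treated control cultures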; settings: S. cerevisiae rad50 mutant strain, stronger effect = higher value
Procedure, shortened: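 Yeast strain carrying rad50 alteration (rad50EPP+) exposed to compounds; growth inhibition measured relative to vehicle-treated controls.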

[3] = NCI Yeast Anticancer Drug Screen. Data for the mgt1 strain (AID 153); settings: S. cerevisiae mgt1 mutant growth inhibition, stronger effect = higher value
Procedure, shortened: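 Yeast mgt1 strain (DNA repair/cell-cycle alteration panel) exposed to compounds; growth inhibition measured relative to vehicle-treated controls.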

[4] = NCI Yeast Anticancer Drug Screen. Data for the rad50 strain (AID 155);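 further: 0% = growth of vehicle-only cultures of the same strain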; settings: S. cerevisiae rad50 strain growth inhibition, stronger effect = higher value
Procedure, shortened: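 Cells are treated with compound, grown, and their growth is then scored against vehicle-only cultures of the same repair-deficient yeast strain.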

[5] = NCI Yeast Anticancer Drug Screen. Data for the mec2-1 strain (AID 157); settings: S. cerevisiae mec2-1 strain, stronger effect = higher value
Procedure, shortened: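 mec2-1 yeast strain, carrying an alteration in DNA damage repair or cell cycle control, was exposed to compounds; growth inhibition was measured relative to vehicle-treated controls.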

[6] = NCI Yeast Anticancer Drug Screen. Data for the rad14 strain (AID 159);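 further: 0% = growth of vehicle-treated control cultures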; settings: S. cerevisiae rad14 strain growth inhibition, stronger effect = higher value
Procedure, shortened: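 Readout: yeast growth inhibition, referenced to vehicle-only cultures. Strain bears a defined alteration in DNA damage repair.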

[7] = NCI Yeast Anticancer Drug Screen. Data for the sgs1 mgt1 strain (AID 161);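 further: 0% = growth of cultures given vehicle only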; settings: S. cerevisiae sgs1 mgt1 strain, stronger effect = higher value
Procedure, shortened: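 Compounds are added to genetically altered yeast, and growth is compared with cultures given vehicle alone to give percent inhibition.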

[8] = NCI Yeast Anticancer Drug Screen. Data for the CLN2oe strain (AID 163);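 further: 0% = growth of vehicle-only control cultures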; settings: S. cerevisiae CLN2oe strain, stronger effect = higher value
Procedure, shortened: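 Yeast cells carrying a defined cell-cycle control alteration were exposed to test compounds. Growth inhibition was scored against vehicle-treated control cultures.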

[9] = NCI Yeast Anticancer Drug Screen. Data for the cln2 rad14 strain (AID 165);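 further: 0% = growth equal to vehicle treated cultures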; settings: S. cerevisiae cln2 rad14 strain, stronger effect = higher value
Procedure, shortened: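 Yeast carrying cln2 and rad14 alterations (cell cycle control and DNA damage repair) were exposed to compounds. Growth inhibition was measured against vehicle-treated controls.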

[10] = NCI Yeast Anticancer Drug Screen. Data for the bub3 strain (AID 167); settings: S. cerevisiae bub3 mutant strain, stronger effect = higher value
Procedure, shortened: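 Part of a panel of yeast mutants defective in DNA damage repair or cell cycle regulation. Each strain is grown with compound, and inhibition is calculated relative to solvent-treated cultures.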

[11] = NCI Yeast Anticancer Drug Screen. Data for the wt2 strain (AID 169);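 further: 0% = growth of vehicle-treated yeast cultures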; settings: S. cerevisiae wt2 strain growth inhibition, stronger effect = higher value
Procedure, shortened: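 Yeast cells were exposed to test compounds, and growth inhibition was measured relative to vehicle-treated controls.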

[12] = NCI Yeast Anticancer Drug Screen. Data for the mlh1 strain (AID 171);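 further: 0% = growth of vehicle-treated control cultures of the same strain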; settings: S. cerevisiae mlh1 strain growth inhibition, stronger effect = higher value
Procedure, shortened: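 Yeast carrying a defined genetic alteration in DNA damage repair or cell cycle control were exposed to test compounds. Growth inhibition was measured relative to vehicle-treated controls.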

[13] = NCI Yeast Anticancer Drug Screen. Data for the sgs1 strain (AID 173);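 further: 0% = growth of vehicle-only control cultures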; settings: S. cerevisiae sgs1 mutant, stronger effect = higher value
Procedure, shortened: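 Yeast mutant strains carrying defined defects in DNA damage repair or cell cycle control were exposed to test compounds. Growth inhibition was scored against vehicle-treated controls.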

[14] = NCI Yeast Anticancer Drug Screen. Data for the mlh1 rad18 strain (AID 175); settings: S. cerevisiae mlh1 rad18 strain growth inhibition, stronger effect = higher value
Procedure, shortened: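 Growth inhibition of the yeast strain was measured after compound exposure and expressed relative to vehicle-treated controls. The strain carries defined defects in DNA damage repair.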

[15] = NCI Yeast Anticancer Drug Screen. Data for the rad18 strain (AID 177); settings: S. cerevisiae rad18 mutant growth inhibition, stronger effect = higher value
Procedure, shortened: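 Yeast carrying a defined DNA damage repair alteration were exposed to compounds. Growth inhibition was expressed relative to vehicle-treated controls.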

[16] = at 5.0 µM (retest, dose inferred, filed as 0.5)
[17] = at 50.0 µM (retest, dose inferred, filed as 5.0)

CCN(CCCl)CCCCNc1c2ccccc2nc2ccc(OC)cc12
growth inhibition ([1]; at 1.2 µM): 3%
growth inhibition ([1]; at 3.7 µM): 8%
growth inhibition ([1]; at 11.0 µM): 32%
growth inhibition ([1]; at 33.0 µM): 74% (active)
growth inhibition ([1]; at 100.0 µM): 95% (active)
growth inhibition ([2]; at 1.2 µM): 18%
growth inhibition ([2]; at 3.7 µM): 39%
growth inhibition ([2]; at 11.0 µM): 63%
growth inhibition ([2]; at 33.0 µM): 77% (active)
growth inhibition ([2]; at 100.0 µM): 90% (active)
growth inhibition ([3]; at 1.2 µM): 9%
growth inhibition ([3]; at 3.7 µM): 14%
growth inhibition ([3]; at 11.0 µM): 42%
growth inhibition ([3]; at 33.0 µM): 86% (active)
growth inhibition ([3]; at 100.0 µM): 97% (active)
growth inhibition ([4]; at 1.2 µM): 38%
growth inhibition ([4]; at 3.7 µM): 64%
growth inhibition [4, 16]: 46%
growth inhibition ([4]; at 11.0 µM): 84% (active)
growth inhibition ([4]; at 33.0 µM): 91% (active)
growth inhibition [4, 17]: 46%
growth inhibition ([4]; at 50.0 µM): 85.8% (active)
growth inhibition ([4]; at 100.0 µM): 95% (active)
growth inhibition ([5]; at 1.2 µM): 9%
growth inhibition ([5]; at 3.7 µM): 18%
growth inhibition [5, 16]: 26%
growth inhibition ([5]; at 11.0 µM): 48%
growth inhibition ([5]; at 33.0 µM): 94% (active)
growth inhibition [5, 17]: 26%
growth inhibition ([5]; at 50.0 µM): 74.2% (active)
growth inhibition ([5]; at 100.0 µM): 97% (active)
growth inhibition ([6]; at 1.2 µM): 4%
growth inhibition ([6]; at 3.7 µM): 17%
growth inhibition ([6]; at 11.0 µM): 80% (active)
growth inhibition ([6]; at 33.0 µM): 95% (active)
growth inhibition ([6]; at 100.0 µM): 98% (active)
growth inhibition [7, 16]: 60%
growth inhibition [7, 17]: 60%
growth inhibition ([7]; at 50.0 µM): 72.1% (active)
growth inhibition ([8]; at 1.2 µM): 8%
growth inhibition ([8]; at 3.7 µM): 33%
growth inhibition ([8]; at 11.0 µM): 57%
growth inhibition ([8]; at 33.0 µM): 78% (active)
growth inhibition ([8]; at 100.0 µM): 95% (active)
growth inhibition [9, 16]: 24%
growth inhibition [9, 17]: 24%
growth inhibition ([9]; at 50.0 µM): 77.9% (active)
growth inhibition ([10]; at 1.2 µM): -21%
growth inhibition ([10]; at 3.7 µM): -14%
growth inhibition [10, 16]: -15%
growth inhibition ([10]; at 11.0 µM): 38%
growth inhibition ([10]; at 33.0 µM): 82% (active)
growth inhibition [10, 17]: -15%
growth inhibition ([10]; at 50.0 µM): 60.9%
growth inhibition ([10]; at 100.0 µM): 94% (active)
growth inhibition ([11]; at 1.2 µM): 4%
growth inhibition ([11]; at 3.7 µM): 13%
growth inhibition ([11]; at 11.0 µM): 38%
growth inhibition ([11]; at 33.0 µM): 82% (active)
growth inhibition ([11]; at 100.0 µM): 95% (active)
growth inhibition ([12]; at 1.2 µM): 4%
growth inhibition ([12]; at 3.7 µM): 16%
growth inhibition ([12]; at 11.0 µM): 51%
growth inhibition ([12]; at 33.0 µM): 70% (active)
growth inhibition ([12]; at 100.0 µM): 96% (active)
growth inhibition ([13]; at 1.2 µM): 46%
growth inhibition ([13]; at 3.7 µM): 69%
growth inhibition ([13]; at 11.0 µM): 82% (active)
growth inhibition ([13]; at 33.0 µM): 90% (active)
growth inhibition ([13]; at 100.0 µM): 96% (active)
growth inhibition [14, 16]: 18%
growth inhibition [14, 17]: 18%
growth inhibition ([14]; at 50.0 µM): 69.5%
growth inhibition ([15]; at 1.2 µM): 66%
growth inhibition ([15]; at 3.7 µM): 80% (active)
growth inhibition ([15]; at 11.0 µM): 90% (active)
growth inhibition ([15]; at 33.0 µM): 94% (active)
growth inhibition ([15]; at 100.0 µM): 95% (active)

CC1CN=C(Nc2ccccc2)S1 (stereo unspecified)
growth inhibition ([1]; at 1.2 µM): -15%
growth inhibition ([1]; at 3.7 µM): -5%
growth inhibition ([1]; at 11.0 µM): -21%
growth inhibition ([1]; at 33.0 µM): -25%
growth inhibition ([1]; at 100.0 µM): -32%
growth inhibition ([2]; at 1.2 µM): -52%
growth inhibition ([2]; at 3.7 µM): -46%
growth inhibition ([2]; at 11.0 µM): -49%
growth inhibition ([2]; at 33.0 µM): -72%
growth inhibition ([2]; at 100.0 µM): -54%
growth inhibition ([3]; at 1.2 µM): -57%
growth inhibition ([3]; at 3.7 µM): -76%
growth inhibition ([3]; at 11.0 µM): -54%
growth inhibition ([3]; at 33.0 µM): -51%
growth inhibition ([3]; at 100.0 µM): -60%
growth inhibition ([4]; at 1.2 µM): -5%
growth inhibition ([4]; at 3.7 µM): 12%
growth inhibition [4, 16]: 100% (active)
growth inhibition ([4]; at 11.0 µM): -7%
growth inhibition ([4]; at 33.0 µM): 3%
growth inhibition [4, 17]: 100% (active)
growth inhibition ([4]; at 50.0 µM): 78.5% (active)
growth inhibition ([4]; at 100.0 µM): -17%
growth inhibition ([5]; at 1.2 µM): -49%
growth inhibition ([5]; at 3.7 µM): -67%
growth inhibition [5, 16]: 100% (active)
growth inhibition ([5]; at 11.0 µM): -80%
growth inhibition ([5]; at 33.0 µM): -40%
growth inhibition [5, 17]: 100% (active)
growth inhibition ([5]; at 50.0 µM): 88.8% (active)
growth inhibition ([5]; at 100.0 µM): -60%
growth inhibition [7, 16]: 2%
growth inhibition [7, 17]: 6%
growth inhibition ([7]; at 50.0 µM): 89.2% (active)
growth inhibition ([8]; at 1.2 µM): -14%
growth inhibition ([8]; at 3.7 µM): -15%
growth inhibition ([8]; at 11.0 µM): -7%
growth inhibition ([8]; at 33.0 µM): -2%
growth inhibition ([8]; at 100.0 µM): 10%
growth inhibition [9, 16]: 16%
growth inhibition [9, 17]: 37%
growth inhibition ([9]; at 50.0 µM): 90.3% (active)
growth inhibition ([10]; at 1.2 µM): -26%
growth inhibition ([10]; at 3.7 µM): -20%
growth inhibition [10, 16]: 26%
growth inhibition ([10]; at 11.0 µM): -41%
growth inhibition ([10]; at 33.0 µM): -25%
growth inhibition [10, 17]: 9%
growth inhibition ([10]; at 50.0 µM): 87.4% (active)
growth inhibition ([10]; at 100.0 µM): -46%
growth inhibition ([11]; at 1.2 µM): -31%
growth inhibition ([11]; at 3.7 µM): -15%
growth inhibition ([11]; at 11.0 µM): -21%
growth inhibition ([11]; at 33.0 µM): -24%
growth inhibition ([11]; at 100.0 µM): -13%
growth inhibition ([12]; at 1.2 µM): -8%
growth inhibition ([12]; at 3.7 µM): -7%
growth inhibition ([12]; at 11.0 µM): -14%
growth inhibition ([12]; at 33.0 µM): -32%
growth inhibition ([12]; at 100.0 µM): -24%
growth inhibition ([13]; at 1.2 µM): -29%
growth inhibition ([13]; at 3.7 µM): -36%
growth inhibition ([13]; at 11.0 µM): -40%
growth inhibition ([13]; at 33.0 µM): -23%
growth inhibition ([13]; at 100.0 µM): -40%
growth inhibition [14, 16]: 100% (active)
growth inhibition [14, 17]: 100% (active)
growth inhibition ([14]; at 50.0 µM): 81.6% (active)
growth inhibition ([15]; at 1.2 µM): -50%
growth inhibition ([15]; at 3.7 µM): -54%
growth inhibition ([15]; at 11.0 µM): -51%
growth inhibition ([15]; at 33.0 µM): -58%
growth inhibition ([15]; at 100.0 µM): -42%
